Test [1] is described as follows: compounds altering viability of human ES cells (AID 493140; call rule not given here;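 further: cells exposed to compounds for four days before counting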). The conditions noted are these: human embryonic stem cell survival screen; stronger effect = higher value.
A short description of test [2]: P. berghei load reduction in hepatocytes – cell-based, HepG2, luciferase luminescence, HepG2 viability, primary screen (AID 624349; in the data active means parasite load remaining mostly below about 12%, no sharp cut-off; inactive means mostly above about 10%;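 further: 100% = mean of DMSO negative control wells on the same plate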). The conditions noted are these: P. berghei liver stage in HepG2, luciferase luminescence, concentration not given here; parasite load remaining: stronger effect = lower value; viability: measured here: HepG2 viability without parasites.
A short description of test [3]: Wnt pathway potentiators raising nuclear beta-catenin – imaging, WNT3A-conditioned medium, mouse C2C12, NPC library, primary screen (AID 1117326; in the data active means nuclear beta-catenin stimulation mostly above about 4.2%, no sharp cut-off; inactive means mostly below about 10%). The conditions noted are these: stronger effect = higher value.
The nature of test [4]: stimulators of insulin release from INS-1E, primary screen, cell-based, 5 mM glucose, NPC library (AID 1117329;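 active means compound raises insulin release from rat beta cells at 5 mM glucose, no numeric limit stated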). To be noted: rat INS-1E insulin secretion, at 10 µM, stronger effect = higher value.
Test [5] in a line: growth inhibition of GSK3B-pretreated HCT116 cells – cell-based, CellTiter-Glo, 0.2 to 20 µM (AID 1117336;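 active means compounds lowering colon cancer cell viability after pretreatment blocking the GSK3B kinase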). To be noted: HCT116 viability after GSK3B inhibitor, at 20 µM, stronger effect = higher value. A general note: ATP-based viability assays read luminescence as a measure of living cells.
A short description of test [6]: inhibition of endothelial tube formation, primary screen, imaging, VEGF stimulated, CD31 staining, tube area, NPC library (AID 1117340;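 active means compound that reduces growth-factor-driven endothelial tube area in a mixed cell culture, no cutoff stated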). The conditions noted are these: VEGF-stimulated ADSC/ECFC co-culture, at 10 µM, stronger effect = higher value.
Test [7] can be described thus: GLP1 release stimulators, primary, NCI-H716, NPC library (AID 1117341;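 active means compound raises GLP1 secretion from the human gut endocrine cells, with no numeric limit stated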). To be noted: NCI-H716 cells, at 10 µM, stronger effect = higher value.
Test [8] in a line: HCT116 colon cancer cell growth inhibition, primary screen, CellTiter-Glo luminescence, NPC library (AID 1117342;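 active means compounds that lower survival of HCT116 colon cancer cells in the luminescence readout, no numeric limit stated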). The conditions noted are these: at 20 µM (top of the series).
A short description of test [9]: reduced SW480 viability measured with CellTiter-Glo, NPC library, primary (AID 1117343;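 active means compounds that lower viability of the colon cancer cells in the luminescence readout, with no numeric limit stated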). To be noted: CellTiter-Glo luminescence; at 20 µM (top of the series) unless noted.
The nature of test [10]: NPC library primary testing for decreased DLD-1 cell viability via CellTiter-Glo (AID 1117346;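 active means compounds that lower survival of DLD-1 colon cancer cells in the luminescence readout, no cutoff given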). To be noted: DLD-1 viability, CellTiter-Glo luminescence; at 20 µM (top of the series).
Test [11] is described as follows: EMT-state selective cytotoxicity in co-culture – imaging, PC-3E GFP, TEM4-18 mCherry, primary screen (AID 1345086;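 active means compounds killing one labelled cell type while sparing the other, by normalised counts and ratio limits, not self-fluorescent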;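 on all read-outs here: cells exposed to compound for 72 h before imaging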;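 on red/green cell ratio (normalised): normalised mesenchymal count divided by normalised epithelial count so high means epithelial killing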). The conditions noted are these: PC-3E GFP / TEM4-18 mCherry co-culture, imaging cell counts, at 1 µM; for red/green cell ratio (normalised): actives lie on both sides, counts scaled to control wells, 1 = unselective.
Test [12] in a line: viability loss with induced miR-34 in A549 – imaging, A549 dox-inducible miR-34, nuclei and caspase counts, primary screen (AID 1347080). The conditions noted are these: A549 miR-34 inducible, Hoechst nuclei count, 48 h.
Test [13] can be described thus: MELAS cybrid and Rieske KO viability enhancers – cell-based, MELAS cybrids, Rieske KO mouse fibroblasts, CellTiter-Glo, primary screen (AID 1508586;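 active means mean z-score across replicates of 1.96 or higher in either the MELAS or the Rieske mutant cell line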;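 further: z relative to plate mean and SD of compound and empty wells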). The conditions noted are these: low glucose.
In test [14] the target is NAD(+) hydrolase SARM1 (Homo sapiens) (UniProt Q6SZW1). Kind of test: blocking NAD cleavage by SARM1 SAM-TIR – cell lysate, NAD-Glo luminescence (AID 1508614;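 active means compound whose remaining NAD level is above about 45 nM, limit read from the data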). The conditions noted are these: SAM-TIR HEK293T lysate NADase, at 1 µM, stronger effect = higher value.
Chain of NAD(+) hydrolase SARM1 (Homo sapiens) (Q6SZW1 whole entry, looked up): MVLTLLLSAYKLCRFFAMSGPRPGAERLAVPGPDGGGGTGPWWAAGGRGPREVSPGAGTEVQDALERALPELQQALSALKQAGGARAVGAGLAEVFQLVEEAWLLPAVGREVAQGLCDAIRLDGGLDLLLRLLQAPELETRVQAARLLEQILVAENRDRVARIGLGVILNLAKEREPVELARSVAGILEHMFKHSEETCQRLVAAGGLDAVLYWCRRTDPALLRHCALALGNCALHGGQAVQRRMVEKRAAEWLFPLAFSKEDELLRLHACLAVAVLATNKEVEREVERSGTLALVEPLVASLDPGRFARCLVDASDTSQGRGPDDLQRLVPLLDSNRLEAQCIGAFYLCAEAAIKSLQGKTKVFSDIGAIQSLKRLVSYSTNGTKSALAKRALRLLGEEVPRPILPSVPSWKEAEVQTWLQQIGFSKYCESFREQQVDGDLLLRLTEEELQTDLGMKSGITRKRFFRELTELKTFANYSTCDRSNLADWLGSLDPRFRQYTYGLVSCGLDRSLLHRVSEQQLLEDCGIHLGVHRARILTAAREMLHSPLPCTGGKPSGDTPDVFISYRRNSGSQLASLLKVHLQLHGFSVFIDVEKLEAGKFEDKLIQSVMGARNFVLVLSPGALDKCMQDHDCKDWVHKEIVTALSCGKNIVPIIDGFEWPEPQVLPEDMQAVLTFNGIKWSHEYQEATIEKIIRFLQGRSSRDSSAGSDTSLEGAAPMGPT
[15] abbreviates: measured here: epithelial PC-3E GFP cell survival.
Where [16] appears, read: measured here: mesenchymal TEM4-18 mCherry cell survival.
Where [17] appears, read: stronger effect = lower value, cell number ratio, induced over uninduced.
[18] abbreviates: measured here: relative caspase fold change +Dox/-Dox.
[19] abbreviates: measured here: total cells with miR-34 induction, stronger effect = lower value.
Where [20] appears, read: measured here: total cells without miR-34 induction.
The mark [21] stands for this setting: MELAS cybrid survival, CellTiter-Glo 48 h, stronger effect = higher value.
[22] abbreviates: Rieske KO mouse fibroblast survival, CellTiter-Glo 72 h.

The term viability denotes a per cent measure of how many cells are alive, often set against a control.

The structures appear in SMILES notation. Several values for one entry are separate records, joined by “and”; a condition that tells them apart may be missing. Equal entries are not always repeated. Activity calls are given as the source filed them.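 How the source made its calls, unless noted: active means compounds whose cell count with miR-34 switched on is under 0.7 times the count with it off; inactive means the rest.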

With `O=C(O)Cc1ccc(-c2ccccc2)cc1`, in test [1], the survival is 7.67 (inactive). Also, the parasite load remaining in [2] was 98.2% (inactive). In test [2], this compound came in with a viability of 99.7%. The nuclear beta-catenin stimulation is -0.4% (inactive) in test [3] (at 10 µM) and 0.3% in test [3] (stimulation, at 2 µM). Further, the insulin secretion stimulation in [4] was -1.1% (inactive). The viability decrease in test [5] is -34.7% (inactive). Further, the tube area decrease in [6] was 6.9% (inactive). Also, in test [7], the GLP1 secretion stimulation was 1.7% (inactive). Besides, the inhibition of viability in [8] was 2.33% (inactive). In addition, the viability decrease (inhibition) was 7.7% (inactive) in [9] and -10.7% (inactive) in test [10]. In [11], the red/green cell ratio (normalised) is 0.72 (inactive). Also, the normalised cell number in [11] (setting [15]) amounted to 1.44; in test [11] (setting [16]) it was 1.04. The figures for the fold change in test [12] (setting [17]) and in test [12] (setting [18]) were 0.915 (inactive) and 1.39, respectively. For the same compound, the values for the cell count in test [12] (setting [19]) and in [12] (setting [20]) were 9920 and 10800, respectively. Moreover, the z-score in [13] (setting [21]) was 0.702 (inactive); in test [13] (setting [22]), -0.122. In addition, in test [14], the remaining NAD is 10 nM (inactive).
Consider `O=C1OC(CN2CCOCC2)CN1/N=C/c1ccc([N+](=O)[O-])o1` (configuration not stated), for which the parasite load remaining in test [2] is 37.8% (inactive). Further, in test [2], the viability was determined as 89.8%. Also, the nuclear beta-catenin stimulation in test [3] (at 10 µM) is 1.3% (inactive); in test [3] (stimulation, at 2 µM), 3.6%. In addition, in test [4], the insulin secretion stimulation is -1.4% (inactive). Also, the viability decrease in [5] was 31.8% (inactive). In addition, the tube area decrease in test [6] was -4.4% (inactive). Also, in [7], the GLP1 secretion stimulation is -0.3% (inactive). Also, in [8], the inhibition of viability is 24.6% (inactive). Further, the viability decrease (inhibition) was 22% (inactive) in test [9] and -32.5% (inactive) in test [10]. Further, the red/green cell ratio (normalised) in test [11] is 1.05 (inactive). In addition, the normalised cell number in test [11] (setting [15]) was 1.05; in [11] (setting [16]), 1.1. The fold change was 0.949 (inactive) and 0.857 (inactive) in test [12] (setting [17]); 0.904 and 1.34 in test [12] (setting [18]). The cell count is 8490 and 8240 in test [12] (setting [19]); 8940 and 9610 in test [12] (setting [20]). In addition, the z-score in test [13] (setting [21]) is -1.3 (inactive); in test [13] (setting [22]) it was -1.11. The remaining NAD in [14] is 10 nM (inactive).
Consider `CN1C(=O)CC(c2ccccc2)C1=O` (configuration not stated), for which the survival in test [1] was 19.1 (inactive). The parasite load remaining in test [2] was 94.6% (inactive). The compound further gave a viability in test [2] of 73.1%. In addition, the nuclear beta-catenin stimulation is 0.4% (inactive) in [3] (at 10 µM) and 0.3% in [3] (stimulation, at 2 µM). Further, the insulin secretion stimulation in test [4] was -0.7% (inactive). The viability decrease in [5] is 4.95% (inactive). Moreover, the tube area decrease in [6] was -2.7% (inactive). The GLP1 secretion stimulation in test [7] was -0.4% (inactive). For the same compound, in test [8], the inhibition of viability is -5.7% (inactive). Moreover, the viability decrease (inhibition) in [9] was 54.4% (active); in test [10] it was 12.9% (inactive). Besides, the red/green cell ratio (normalised) in test [11] was 0.99 (inactive). In addition, the results for the normalised cell number in [11] (setting [15]) and in test [11] (setting [16]) were 1.01 and 1, respectively. The fold change in [12] (setting [17]) is 0.941 (inactive) and 0.972 (inactive); in test [12] (setting [18]), 1.17 and 0.864. Besides, the cell count in test [12] (setting [19]) is 9250 and 9510; in test [12] (setting [20]), 9830 and 9780. For the same compound, the z-score in test [13] (setting [21]) was 0.397 (inactive); in test [13] (setting [22]), 0.0941. Moreover, the remaining NAD in test [14] is 10 nM (inactive).
With `NC(=O)NS(=O)(=O)c1ccc(N)cc1`, the nuclear beta-catenin stimulation in test [3] (at 10 µM) was -1.6% (inactive); in [3] (stimulation, at 2 µM), 0.3%. Besides, in [4], the insulin secretion stimulation is 5.8% (inactive). In addition, the viability decrease in test [5] was -1.6% (inactive). In addition, in [6], the tube area decrease is -10.6% (inactive). Further, in [7], the GLP1 secretion stimulation was -4.5% (inactive). For the same compound, in test [8], the inhibition of viability was 6.1% (inactive). For the same compound, the viability decrease (inhibition) was 75.8% (active) in test [9] and -12.6% (inactive) in [10]. Also, in test [11], the red/green cell ratio (normalised) is 0.74 (inactive). Further, the normalised cell number in [11] (setting [15]) was 1.37; in [11] (setting [16]), 1.02. Besides, the fold change in [12] (setting [17]) is 0.96 (inactive); in test [12] (setting [18]) it was 0.945. For the same compound, the figures for the cell count in test [12] (setting [19]) and in [12] (setting [20]) were 8990 and 9360, respectively. In addition, in test [14], the remaining NAD is 10 nM (inactive).

The values above are taken from PubChem BioAssay.
